Screens from PubChem BioAssay.
An excerpt weighted towards active compounds, which were near 2.7% of everything screened.
ATG4B inhibitor: ATG4B protease inhibitors, primary screen, biochemical, fluorescence, uHTS | inhibition, % at 8.33 µM | Cysteine protease ATG4B (Homo sapiens), Q9Y4P1 | hit rate 0.51% among 340,000 | ATG4B cleavage of LC3-PLA2, NBD-HPC fluorescence, 1 h | AID 504462, 2011; in the data active = inhibition above about 40%
SKN-1 inh: suppressors of acrylamide-induced Pgst-4::GFP reporter in worms, primary screen, SKN-1 inhibitor project, whole organism, uHTS, GFP/RFP fluorescence ratio, strain VP596; C. elegans VP596 Pgst-4::GFP/RFP ratio, 24 h; inhibition, % at 21.8 µM; hit rate 0.49% among 360,000; AID 624304, 2012;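 active = interference check ratio from 0.5 to 1.5 plus GFP to RFP signal ratio inhibition reaching or exceeding a fixed threshold, cut at about 30% in these data, passing the limit was not always enough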
CFTR F508del cor: F508del CFTR correction, initial screen, CFBE line, single point. CFBE cells, YFP halide quenching; stimulated with forskolin plus potentiator P3; % fluorescence drop versus neutral controls. activity (quench increase), % at 7.58 µM. hit rate 0.36% among 350,000. AID 720511, 2013;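 active = mean added fluorescence quench of at least 8% versus neutral control, with both replicates also reaching 8%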;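 note: cells transiently co-express mutant CFTR-F508del with the halide-sensitive YFP; corrector assay measuring rescue of mutant channel to the surface after 24 h compound exposure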
MPTP inh: mitochondrial permeability transition pore inhibitors, primary screen, biochemical, isolated mouse mitochondria, absorbance. Ca2+ swelling absorbance, 30 min. inhibition, % at 10 µM. hit rate 1.4% among 360,000;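 active = inhibition of 50% or more, scaled per plate between neutral and stimulator controls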;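 note: 0% = DMSO wells given calcium and 100% = 1 mM EGTA wells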
NRP1-CendR mod: modulators of CendR peptide binding to NRP-1, primary screen, biochemical, fluorescence polarization, uHTS; Neuropilin-1 (Homo sapiens), O14786; FAM-RPARPAR peptide binding to NRP-1; hit rate 0.85% among 360,000; inhibition, % at 25 µM; AID 602438, 2012;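 active = inhibition or corrected inhibition above about 18%, plus a signal ratio from 0.5 to 1.5, limit read from the data, passing the limit was not always enough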
Target sequence (O14786 whole entry, looked up): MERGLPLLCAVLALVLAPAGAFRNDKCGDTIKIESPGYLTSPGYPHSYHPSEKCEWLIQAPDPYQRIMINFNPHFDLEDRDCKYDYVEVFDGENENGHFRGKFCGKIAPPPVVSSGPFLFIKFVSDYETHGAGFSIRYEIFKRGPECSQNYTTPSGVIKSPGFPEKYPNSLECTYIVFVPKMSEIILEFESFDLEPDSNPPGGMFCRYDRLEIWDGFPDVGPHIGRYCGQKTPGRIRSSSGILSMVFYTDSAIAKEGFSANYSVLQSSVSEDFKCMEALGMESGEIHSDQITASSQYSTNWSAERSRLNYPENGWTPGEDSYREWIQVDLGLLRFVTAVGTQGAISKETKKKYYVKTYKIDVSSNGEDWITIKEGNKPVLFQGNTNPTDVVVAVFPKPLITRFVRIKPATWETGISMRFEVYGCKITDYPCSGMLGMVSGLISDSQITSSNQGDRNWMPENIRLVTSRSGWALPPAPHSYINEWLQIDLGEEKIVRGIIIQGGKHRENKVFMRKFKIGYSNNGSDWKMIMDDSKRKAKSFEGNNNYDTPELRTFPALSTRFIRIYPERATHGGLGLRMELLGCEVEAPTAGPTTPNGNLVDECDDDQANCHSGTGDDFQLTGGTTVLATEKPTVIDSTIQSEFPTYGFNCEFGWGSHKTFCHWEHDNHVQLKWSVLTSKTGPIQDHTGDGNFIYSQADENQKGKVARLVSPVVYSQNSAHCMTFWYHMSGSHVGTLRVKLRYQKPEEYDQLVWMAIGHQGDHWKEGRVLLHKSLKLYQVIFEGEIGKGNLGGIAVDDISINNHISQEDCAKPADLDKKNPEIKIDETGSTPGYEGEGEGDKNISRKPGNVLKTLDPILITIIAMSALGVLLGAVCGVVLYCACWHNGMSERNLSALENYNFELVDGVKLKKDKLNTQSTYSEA
Active calls of the source: *; . = not tested or not shown.

SMILES	ATG4B inhibitor	SKN-1 inh	CFTR F508del cor	MPTP inh	NRP1-CendR mod
O=C(Nc1cccc(Cl)c1Cl)c1snnc1-c1ccccc1	-3	10	.	4	-2
O=C(Cc1ccccn1)NCC[C@H]1CC[C@H](NC(=O)Nc2ccc(C(F)(F)F)cc2)[C@H](CO)O1	.	.	22*	.	.
Cc1ccc(S(=O)(=O)Nc2ccc3c(c2)C(=O)N([C@@H](C)CO)C[C@H](C)[C@H](CN(C)C(=O)Nc2c(C)noc2C)OCCCC[C@H](C)O3)cc1	.	.	2	.	.
CCc1nnc(NS(=O)(=O)c2ccc(NC(=S)NC(=O)/C=C/c3ccccc3)cc2)s1	23	10	0	12	-23
COCC#Cc1cnc2c(c1)C(=O)N([C@@H](C)CO)C[C@H](C)[C@H](CN(C)C(=O)Nc1ccccc1F)O2	.	.	1	.	.
Nc1cc(S(=O)(=O)Nc2ccccc2Cl)ccc1N1CCCC1	0	-5	-2	10	1
COc1ccc(CN(C)C[C@H]2OCCCC[C@H](C)Oc3ccc(NC(=O)CCC(F)(F)F)cc3C(=O)N([C@@H](C)CO)C[C@H]2C)cc1	.	.	-2	.	.
C[C@H](CO)N1C[C@H](C)[C@H](CN(C)C(=O)CN(C)C)Oc2cc(C#CC3CC3)ccc2S1(=O)=O	.	.	-1	.	.
C[C@@H]1CN([C@H](C)CO)C(=O)c2cccc(NS(=O)(=O)c3cn(C)cn3)c2O[C@@H]1CN(C)S(=O)(=O)c1ccc(F)cc1	.	.	-1	.	.
Cc1ccc(S(=O)(=O)N2CCCCC2)cc1NC(=O)CSCC(=O)O	-2	1	-2	-2	59*
O=C(C[C@@H]1C=C[C@H](NC(=O)c2ccccc2)[C@H](CO)O1)Nc1ccc(-c2ccccc2)cc1	.	.	-1	.	.
COc1ccc(NC(=O)Nc2cccc3c2O[C@H](CN(C)S(C)(=O)=O)[C@@H](C)CN([C@@H](C)CO)C3=O)cc1	.	.	0	.	.
COc1cccc(NS(=O)(=O)c2ccc(C)c(C(=O)N3CCCCC3)c2)c1	-3	8	1	0	20*
COc1ccccc1NC(=O)N1C[C@H]2[C@@H](c3ccccc31)[C@@H](CO)N2Cc1ccccc1F	.	.	0	.	.
NCCCC[C@H]1NC(=O)[C@H](CCC(=O)O)NC(=O)c2cc([N+](=O)[O-])cc(I)c2OCC[C@@H](C(N)=O)NC1=O	44*	.	.	.	.
COC(=O)c1cccc(CC2(C)C(=O)Nc3ccc(OC(F)(F)F)cc32)c1 (stereo not drawn)	.	37*	4	0	-6
CCCOc1ccc(N2C(=O)CC(N(CCc3ccc(OC)cc3)C(=O)c3cccc(F)c3)C2=O)cc1 (stereo not drawn)	20	35*	.	3	-3
O=C(/C=C/c1ccc(S(=O)(=O)N2CCOCC2)cc1)N1CCN(c2ccc(F)cc2)CC1	-10	1	-7	4	-3
Cc1ccc(S(=O)(=O)NC(=NC2CCCCC2)c2ccc(Cl)cc2)cc1	1	9	.	0	21*
Cc1cc(-c2ccc(F)cc2)n2ncc(-c3ccccc3)c2n1	.	24	-4	0	-45
CCOC(=O)c1sc(NC(=O)c2cccnc2)c(C#N)c1C	-2	16	.	1	8
O=C(CCN1CCN(c2ccccc2)CC1)NNC(=O)Cc1c(F)cccc1Cl	-3	-12	-1	0	-4
COc1ccc(-c2cnc3c(c2)C(=O)N([C@@H](C)CO)C[C@@H](C)[C@H](CN(C)C(=O)Cc2cccnc2)O3)cc1	.	.	-3	.	.
Cc1cccc(C(=O)NC(=S)Nc2ccccc2C(F)(F)F)c1	22	16	.	0	8
CC=Cc1ccc2n(c1=O)C[C@@H]1[C@@H](CO)[C@H](C(=O)NCCC)[C@H]2N1Cc1cccnc1 (mixture of isomers)	.	.	-4	.	.
SMILES	ATG4B inhibitor	SKN-1 inh	CFTR F508del cor	MPTP inh	NRP1-CendR mod
O=C(COc1ccccc1)NC1CCSC1=O (stereo not drawn)	3	-1	-1	-1	3
c1ccc(-c2nc(-c3ccncc3)no2)cc1	12	69*	.	-1	-14
Clc1ccc(-c2cn3cc(Br)ccc3n2)cc1Cl	2	57*	.	1	2
O=C1Nc2ccccc2C(O)(C(=O)NCc2ccco2)N1c1ccc(Cl)c(Cl)c1 (stereo not drawn)	6	42*	.	1	-15
COc1ccc2nc3ccccc3nc2c1N	-5	25	1	3	29*
COc1cccc(CN2CCN(Cc3ccco3)CC2)c1	-1	16	-2	0	22*
CCOc1ccc(C2C(C(=O)c3ccc(C)o3)=C(O)C(=O)N2c2cc(C)on2)cc1OC (stereo not drawn)	-2	3	-1	-2	21*
O=c1c2ccccc2oc2c1ccc1ccccc12	3	27	.	-2	-2
CC(C)c1nc(-c2ccc([N+](=O)[O-])cc2)cs1	-9	53*	.	2	0
COc1cc(/C=C2\SC(=S)N(NC(=O)c3ccncc3)C2=O)ccc1O	3	21	13*	8	-167
Cn1nccc1C(=O)N1CCN(c2ccccc2Cl)CC1	-8	8	-1	0	22
O=C(C[C@@H]1CC[C@H](NC(=O)c2cccnc2)[C@@H](CO)O1)NCc1ccc(Cl)c(Cl)c1	.	.	0	.	.
CC(C)NC(=O)N(C)C[C@H]1Oc2ccc(NS(=O)(=O)c3ccccc3)cc2CC(=O)N([C@@H](C)CO)C[C@@H]1C	.	.	-2	.	.
CC(NC(=O)[C@H](C)NC(=O)N1CCn2c1nc1ccccc12)c1ccccc1 (stereo partly drawn)	-4	0	0	-1	24*
C[C@@H]1CN([C@@H](C)CO)C(=O)c2cc(NS(=O)(=O)c3ccc(Cl)cc3)ccc2O[C@@H]1CN(C)Cc1ccc(C(F)(F)F)cc1	.	.	9.8*	.	.
O=C1[C@H]2[C@H](C=CC[C@H]2C(=O)N2CCN(c3ccccc3)CC2)CCN1Cc1ccccc1	6	17	3	0	28*
COc1ccc(C2=CCCCCC2)c(OC)c1OC	-4	0	-3	-1	10
CC(C)Cc1nnc(NC(=O)CCC(=O)N2CCCCC2)s1	-6	-3	-3	0	18*
C/C=C/c1ccc([C@@H]2[C@@H](CO)N3C(=O)CN(C(=O)NC4CCCC4)C[C@@H]23)cc1	.	.	-1	.	.
Cc1cc(/C=C(\C#N)C(=O)OCC(=O)Nc2ccc(OC(F)F)cc2)c(C)n1CC(C)C	-9	11	.	1	4
O=S(=O)(N[C@H]1CC[C@H](CCn2cc(C3(O)CCCC3)nn2)O[C@H]1CO)c1ccc(Cl)cc1	.	.	3	.	.
